Screening results: PubChem, University of Kansas High Throughput Screening Laboratory
mHTT CaM bind – inhibitors of human mutant huntingtin-calmodulin interaction; AlphaScreen His-mHTT/GST-CaM binding, luminescence; 190,000 compounds, 3.6% hits; P42858; inhibition, % at 15 µM; AID 1671202;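 also: 0% = both proteins with DMSO and 100% = one protein alone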
Pf apPOL block – Pf-apPOL DNA polymerase inhibition; Recombinant Pf-apPOL, molecular beacon fluorescence, 1.5 h; 210,000 compounds, 0.25% hits; inhibition, % at 10 µM
* = called active by the depositor; . = no result given. Rows were chosen to be rich in hits. Some 3.6% of all compounds tested hit in one or more screens of this group. Rule as the data show it: active = inhibition above about 50%; inactive = the rest.

SMILES	mHTT CaM bind	Pf apPOL block
COc1ccc(S(=O)(=O)CCC(=O)Nc2ccc(F)c(F)c2)cc1	-6.0	-3.0
COc1cccc(/C=C2\C(=O)NN(c3cccc(C(F)(F)F)c3)C2=O)c1	85.0*	-2.5
CN1C/C(=C/c2ccco2)C(=O)/C(=C/c2ccco2)C1	30.1	.
O=C(Cc1csc(NC(=O)c2ncccn2)n1)NCc1ccccc1Cl	98.3*	-17.8
Cn1ccc2c(N(Cc3ccccc3)Cc3ccccc3)cc3c(c21)C1CCC3O1 (stereo unspecified)	42.7	3.7
O=C(Nc1ccccc1F)c1ccc(Cn2cncn2)cc1	-2.3	-5.4
Cc1cccc(Nc2nc(-c3c(C)nc4ncccn34)cs2)c1	77.0*	-6.2
COc1cccc(N2CCN3c4ccccc4CC(C(=O)NC(C)C)C3C2)c1 (stereo unspecified)	32.2	-1.5
CCOC(=O)COc1ccc2c(c1)OC(=CC=Cc1ccccc1)C2=O	10.7	-2.3
COc1ccc(C)cc1N1CCN(C(=O)c2ccc(C)cc2)C(C)C1=O (stereo unspecified)	0.1	-0.8
CCN1CCN(C(=O)CN2CCN(C(=O)Nc3ccc(Cl)cc3)CC2=O)CC1	-4.0	-3.0
CCC(=O)NCc1nc2c(n1C)CN(C(=O)c1ccccc1OC)CC2	4.3	-1.8
CC(C)c1ccc(-c2cc(=O)c3cc(NC(=O)C4CCCCC4)ccc3o2)cc1	-1.3	-1.5
O=[N+]([O-])c1ccc(N2CCN(S(=O)(=O)c3ccccc3)CC2)cc1SCc1ccco1	98.3*	-8.9
Cc1ccc(/C=C2\C(=O)Nc3ccc(Br)cc32)cc1	43.0	-8.9
CC(C)n1cc2cc(C(=O)N3CCN(Cc4ccc5c(c4)OCO5)CC3)sc2c1	64.7*	-9.9
CCOc1ccc(NC(=O)C(C)Oc2ccccc2)cc1 (stereo unspecified)	-7.7	1.0
CCCn1c(N2CCCC(C(=O)NC3CC3)C2)nc2ccccc21 (stereo unspecified)	1.0	-10.2
CCN(CC)C(=O)CSc1nc2ccccc2n1S(=O)(=O)c1cc([N+](=O)[O-])ccc1C	-1.0	-0.4
O=C1OC(c2cccc([N+](=O)[O-])c2)=N/C1=C\c1cc(Br)cs1	92.0*	-0.1
COC(=O)C1CCN(Cc2cc(=O)oc3cc4c(cc23)CCC4)CC1	5.8	-7.1
COc1ccc(OC)c(NC(=O)C2CN(S(=O)(=O)C3CC3)CC23CCCCC3)c1 (stereo unspecified)	15.3	-1.9
COc1cc(OC)cc(C(=O)N2CCCC3(C2)Nc2ccccc2NC3=NC(C)(C)C)c1 (stereo unspecified)	20.7	4.4
O=S(=O)(c1cccn2cnnc12)N(Cc1ccccc1F)c1ccc(F)c(F)c1	60.7*	-5.2
O=C(NCc1cccnc1Oc1ccccc1)c1cccnc1	-5.7	4.9
SMILES	mHTT CaM bind	Pf apPOL block
O=C(O)CN1C(=O)C(=O)c2ccccc21	3.0	1.8
COc1ccccc1C1CC(c2cc(F)ccc2O)=NN1 (stereo unspecified)	40.0	-1.1
Cc1oc(C2CCN(C(=O)CC3CCCC3)CC2)nc1C(=O)N(C)C	-5.6	-4.8
Cc1ccc(-n2nc3c(c2NC(=O)c2cccc([N+](=O)[O-])c2)CSC3)c(C)c1	0.0	-5.1
O=C(NCc1ccccc1Cl)C(c1ccccc1)n1cccc1 (stereo unspecified)	9.2	-0.4
Cc1cc(C)cc(N2CCN(C(=O)c3ccc(Cl)cc3Cl)C(C)C2=O)c1 (stereo unspecified)	19.3	-3.5
Cc1cccc(Cn2c3c(c(C)c2C(=O)NCc2ccccn2)CCCC3)c1	85.8*	3.7
CCCCS(=O)(=O)N1CCN(c2cc(OC)nc(OC)n2)CC1	-11.1	-0.9
COc1ccccc1N1CCN(Cc2cc(OC)c(O)c([N+](=O)[O-])c2)CC1	-1.8	-7.1
COc1ccc(-n2nc3c(c2NC(=O)/C=C/c2ccccc2)CSC3)cc1	52.0*	-1.3
COc1cc(/C=C2/SC(=N)NC2=O)ccc1OCc1ccccc1F	60.0*	-2.2
O=C(Nc1ccc(Cl)c(Cl)c1)c1ccc(F)c(S(=O)(=O)NCc2cccs2)c1	81.0*	4.9
Cc1ccc(OCCNS(=O)(=O)c2ccc(C)c([N+](=O)[O-])c2)cc1	5.7	-6.4
COc1cccc(N(C(C)=O)C2=C(NC3CCCCC3)C(=O)c3ccccc3C2=O)c1	62.2*	6.2
O=c1c([N+](=O)[O-])c(O)c2ccccc2n1-c1ccccc1	-6.0	-3.0
CC(C)c1cc(C2CCCN2C(=O)Cc2ccccc2F)no1 (stereo unspecified)	-3.7	-3.2
O=C(O)CCCN1C(=O)C(=CC=Cc2ccccc2)SC1=S	24.9	-75.2
CCN(CCCNC(=O)Cc1cn(C)c2ccccc12)c1ccccc1	53.0*	-2.5
CCOc1ccc(NC(NC(=O)c2cccs2)C(=O)c2ccccc2)cc1 (stereo unspecified)	56.0*	-0.9
CC(=O)Nc1ccc(C2(C(=O)N3CCN(c4ccccc4)CC3)CCCCC2)cc1	91.0*	-0.9
Oc1cccc(CN2CCN(C/C=C/c3ccccc3)CC2)c1	1.6	-5.0
C=CCn1c(=N)n(CC(O)c2ccc(-c3ccccc3)cc2)c2ccccc21 (stereo unspecified)	96.3*	0.2
Cc1nn(-c2ccc(F)cc2)c2nc(C3CC3)nc(N3CCOCC3)c12	-9.0	-3.2
O=C(NCc1ccccc1Cl)c1ccc2c(c1)NC(=O)C(N1CCCC1)S2 (stereo unspecified)	6.0	-16.1
COc1ccc(C(NC(=O)CCc2ccccc2)c2ccc3cccnc3c2O)cc1 (stereo unspecified)	100.0*	10.4
SMILES	mHTT CaM bind	Pf apPOL block
O=C(COc1nsnc1N1CCCCC1)Nc1ccc(Br)cc1	51.0*	-8.9
O=C(O)c1cccc2c1OCCO2	.	0.9
COc1cc(C=C2SC(=S)N(c3ccc(O)c(C(=O)O)c3)C2=O)cc(OC)c1OC	65.9*	-28.1
O=C(Nc1cccc(F)c1)C1CC(=O)N(CCc2c[nH]c3ccc(F)cc23)C1 (stereo unspecified)	18.5	-4.5
CCc1c(C)c(C#N)c2nc3ccccc3n2c1NCCOC	-3.0	-0.3
O=C(Cn1nc(-c2ccc(Cl)cc2)c2ccccc2c1=O)Nc1ccc(Cl)cc1	9.0	11.6
CCC(=O)NC(c1ccc(N(C)C)cc1)c1ccc2cccnc2c1O (stereo unspecified)	99.5*	2.7
O=C(NCc1ccccc1Cl)c1cc2n(n1)C(C(F)(F)F)CC(c1ccc3c(c1)OCO3)N2 (stereo unspecified)	3.0	-0.9
c1ccc(CCCNc2ccc(-c3nc(-c4ccccc4)no3)cn2)cc1	-7.3	-0.6
COc1cccc(N2CCN3c4ccccc4CC(C(=O)NC4CC4)C3C2)c1 (stereo unspecified)	39.2	-2.2
Clc1ccc(SCC#CCSc2ccc(Cl)cc2)cc1	.	-3.3
COc1cc(/C=C2\C(=O)N(c3ccc(C(=O)O)cc3)N=C2C(F)(F)F)ccc1OCC(C)C	74.0*	0.1
CCOc1ccc(S(=O)(=O)N=C(Nc2ccccn2)c2ccccc2)cc1	4.0	2.0
Cc1ccc2c(c1)C=C(C(=O)NC1CCCCC1)C=CO2	-3.8	-4.3
O=C(C1CCC(c2ccccc2)N(C(=O)C2CCCC2)C1)N1CCOCC1 (stereo unspecified)	0.4	-6.1
COc1ccc(OC)c(C2C3=C(Nc4c2c(=O)n(C)c(=O)n4C)c2ccccc2C3=O)c1 (stereo unspecified)	-1.0	-6.2
Cc1ccc(C2=N/C(=C\c3ccccc3Cl)C(=O)O2)cc1	-3.0	-0.1
O=c1cc(-c2cc3ccccc3oc2=O)c2ccc(O)c(CN3CCCCC3)c2o1	-4.2	-5.9
